# Laboratory results published in PMC7862700, “An all-to-all approach to the identification of sequence-specific readers for epigenetic DNA modifications on cytosine”.
# Tests used:
# Test in all cases: DAPPL (digital affinity profiling via proximity ligation, sequencing); 10 mM Tris-HCl pH 7.5, 50 mM NaCl, 1 mM DTT, 4% glycerol, room temperature, 30 min; GST-TFs on glutathione beads, 16-mer random dsDNA library, 0.1% formaldehyde crosslink after washing; high values mean tight binding
# [1] = molecular target: T1, FEV (Homo sapiens, UniProt Q99581 1-238); conditions: protein: recombinant; tags: N-terminal GST; dsDNA, one strand shown
# T1 sequence: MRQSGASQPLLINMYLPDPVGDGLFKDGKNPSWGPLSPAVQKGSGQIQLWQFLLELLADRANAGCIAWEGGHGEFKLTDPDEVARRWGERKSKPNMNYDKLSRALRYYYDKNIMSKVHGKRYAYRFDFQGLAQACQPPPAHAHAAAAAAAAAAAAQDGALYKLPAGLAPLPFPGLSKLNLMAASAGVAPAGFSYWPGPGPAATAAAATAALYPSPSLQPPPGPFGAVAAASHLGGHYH
# Method in brief: (§1)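 The binding signal reported is, for every hexamer, its read frequency for a factor over its read frequency for the tag-only sample. Reads came from pools of yeast-expressed, GST-fused human transcription factors on glutathione beads, barcoded with DNA and mixed with that sample, which were incubated with 200 nmole of a random double-stranded 16-mer DNA library in Tris/NaCl/DTT/glycerol buffer at room temperature for 30 min. After washing, the pools were crosslinked with 0.1% formaldehyde, proximity-ligated with BsaI/T4 ligase for 1 h at 37 °C, PCR-amplified and sequenced on an Illumina NextSeq500.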
# [2] = molecular target: ETV5 (Homo sapiens, UniProt P41161 1-510); conditions: protein: recombinant; tags: N-terminal GST; dsDNA, one strand shown
# Chain of ETV5 (P41161 whole entry): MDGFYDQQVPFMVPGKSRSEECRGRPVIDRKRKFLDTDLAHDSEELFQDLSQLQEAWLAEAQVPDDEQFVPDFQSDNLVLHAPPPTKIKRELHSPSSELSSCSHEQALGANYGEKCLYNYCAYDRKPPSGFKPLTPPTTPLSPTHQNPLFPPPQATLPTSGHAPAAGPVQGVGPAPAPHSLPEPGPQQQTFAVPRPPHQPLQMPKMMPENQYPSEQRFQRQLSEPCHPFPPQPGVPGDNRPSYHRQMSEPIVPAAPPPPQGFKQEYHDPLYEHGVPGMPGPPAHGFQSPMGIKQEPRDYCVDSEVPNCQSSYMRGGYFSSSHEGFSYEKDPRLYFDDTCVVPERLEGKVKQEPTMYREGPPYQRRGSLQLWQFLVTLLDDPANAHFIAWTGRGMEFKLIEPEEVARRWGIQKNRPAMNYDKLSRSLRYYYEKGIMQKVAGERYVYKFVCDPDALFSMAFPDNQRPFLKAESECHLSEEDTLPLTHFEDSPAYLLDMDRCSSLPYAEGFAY
# Method in brief: as §1
# [3] = molecular target: HSF1 (Homo sapiens, UniProt Q00613 1-529); conditions: protein: recombinant; tags: N-terminal GST; chain copies: 3; dsDNA, one strand shown
# Chain of HSF1 (Q00613 whole entry): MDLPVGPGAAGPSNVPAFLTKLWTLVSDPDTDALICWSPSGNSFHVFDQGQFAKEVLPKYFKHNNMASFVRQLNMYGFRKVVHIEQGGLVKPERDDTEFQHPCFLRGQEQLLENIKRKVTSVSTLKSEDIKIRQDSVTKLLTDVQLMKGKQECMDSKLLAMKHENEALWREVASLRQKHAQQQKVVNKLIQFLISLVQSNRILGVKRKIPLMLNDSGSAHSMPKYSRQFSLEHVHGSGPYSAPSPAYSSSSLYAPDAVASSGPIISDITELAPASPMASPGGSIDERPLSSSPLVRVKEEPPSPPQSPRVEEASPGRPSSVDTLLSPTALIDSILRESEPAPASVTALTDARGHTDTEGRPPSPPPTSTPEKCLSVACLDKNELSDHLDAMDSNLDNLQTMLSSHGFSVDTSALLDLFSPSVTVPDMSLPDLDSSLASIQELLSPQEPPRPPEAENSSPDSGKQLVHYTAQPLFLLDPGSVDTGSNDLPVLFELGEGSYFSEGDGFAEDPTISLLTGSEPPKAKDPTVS
# Method in brief: as §1
# [4] = molecular target: T2, SPIC (Homo sapiens, UniProt Q8N5J4 1-248); conditions: protein: recombinant; tags: N-terminal GST; dsDNA, one strand shown
# T2 sequence: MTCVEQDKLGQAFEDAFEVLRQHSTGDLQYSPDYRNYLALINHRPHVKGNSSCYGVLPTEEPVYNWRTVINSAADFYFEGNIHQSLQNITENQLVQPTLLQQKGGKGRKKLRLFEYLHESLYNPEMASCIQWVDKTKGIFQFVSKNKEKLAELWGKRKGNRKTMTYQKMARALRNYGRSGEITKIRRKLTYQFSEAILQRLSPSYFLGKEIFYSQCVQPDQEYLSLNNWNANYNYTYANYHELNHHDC
# Method in brief: as §1
# [5] = molecular target: ELF4 (Homo sapiens, UniProt Q99607 1-663); conditions: protein: recombinant; tags: N-terminal GST; dsDNA, one strand shown
# Chain of ELF4 (Q99607 whole entry): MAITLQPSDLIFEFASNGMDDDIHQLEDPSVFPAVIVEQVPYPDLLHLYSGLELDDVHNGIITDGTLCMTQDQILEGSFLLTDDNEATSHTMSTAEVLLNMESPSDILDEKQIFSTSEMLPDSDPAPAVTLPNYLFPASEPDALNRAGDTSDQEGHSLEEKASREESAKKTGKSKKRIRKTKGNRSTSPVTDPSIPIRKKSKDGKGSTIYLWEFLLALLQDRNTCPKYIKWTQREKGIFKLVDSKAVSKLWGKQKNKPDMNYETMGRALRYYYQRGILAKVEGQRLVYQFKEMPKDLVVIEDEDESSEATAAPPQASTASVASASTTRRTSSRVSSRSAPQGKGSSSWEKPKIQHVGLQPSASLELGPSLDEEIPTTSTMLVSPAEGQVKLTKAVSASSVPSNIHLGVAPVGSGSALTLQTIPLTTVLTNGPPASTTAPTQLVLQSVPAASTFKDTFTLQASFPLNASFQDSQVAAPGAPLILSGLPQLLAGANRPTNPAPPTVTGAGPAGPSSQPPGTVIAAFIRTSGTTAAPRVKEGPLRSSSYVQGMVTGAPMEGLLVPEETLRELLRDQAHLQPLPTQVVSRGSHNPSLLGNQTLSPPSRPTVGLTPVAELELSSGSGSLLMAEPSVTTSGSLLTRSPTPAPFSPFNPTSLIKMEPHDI
# Method in brief: as §1
# [6] = molecular target: T3, ELK4 (Homo sapiens, UniProt P28324-2 1-405); conditions: protein: recombinant; tags: N-terminal GST; dsDNA, one strand shown
# T3 sequence: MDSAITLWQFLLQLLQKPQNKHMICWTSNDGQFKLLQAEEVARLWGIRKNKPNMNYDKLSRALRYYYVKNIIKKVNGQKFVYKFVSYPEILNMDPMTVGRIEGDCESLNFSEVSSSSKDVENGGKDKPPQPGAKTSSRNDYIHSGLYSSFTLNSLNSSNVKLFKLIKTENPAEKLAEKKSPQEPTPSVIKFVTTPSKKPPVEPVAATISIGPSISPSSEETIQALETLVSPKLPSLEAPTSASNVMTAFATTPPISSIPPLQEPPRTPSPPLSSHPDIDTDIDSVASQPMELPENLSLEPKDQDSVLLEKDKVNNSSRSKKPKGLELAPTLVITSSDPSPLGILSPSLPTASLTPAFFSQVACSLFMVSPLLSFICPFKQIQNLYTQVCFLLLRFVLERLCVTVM
# Method in brief: as §1
# [7] = molecular target: T4, ETV2 (Homo sapiens, UniProt O00321 1-342); conditions: protein: recombinant; tags: N-terminal GST; dsDNA, one strand shown
# T4 sequence: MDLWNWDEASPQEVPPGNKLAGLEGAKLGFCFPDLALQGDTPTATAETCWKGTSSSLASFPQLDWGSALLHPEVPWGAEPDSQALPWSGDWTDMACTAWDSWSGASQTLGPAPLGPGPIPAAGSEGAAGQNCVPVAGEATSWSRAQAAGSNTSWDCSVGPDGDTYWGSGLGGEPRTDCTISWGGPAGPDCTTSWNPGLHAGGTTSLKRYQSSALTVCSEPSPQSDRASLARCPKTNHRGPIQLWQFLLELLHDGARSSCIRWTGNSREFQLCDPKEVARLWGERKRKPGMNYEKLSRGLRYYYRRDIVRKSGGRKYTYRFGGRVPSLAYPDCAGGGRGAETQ
# Method in brief: as §1
# [8] = molecular target: T5, ELF3 (Homo sapiens, UniProt P78545 1-371); conditions: protein: recombinant; tags: N-terminal GST; dsDNA, one strand shown
# T5 sequence: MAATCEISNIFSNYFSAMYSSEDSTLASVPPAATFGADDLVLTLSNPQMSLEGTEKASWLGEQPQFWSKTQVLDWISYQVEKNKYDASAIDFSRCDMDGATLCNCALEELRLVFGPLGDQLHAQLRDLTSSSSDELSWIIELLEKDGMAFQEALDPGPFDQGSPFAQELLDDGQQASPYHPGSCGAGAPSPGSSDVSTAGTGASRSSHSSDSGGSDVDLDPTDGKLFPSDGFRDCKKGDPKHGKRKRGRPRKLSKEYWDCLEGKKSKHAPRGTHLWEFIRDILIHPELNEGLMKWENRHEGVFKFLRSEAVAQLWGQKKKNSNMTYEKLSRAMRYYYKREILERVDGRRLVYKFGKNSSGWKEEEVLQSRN
# Method in brief: as §1
# [9] = molecular target: ETV1 (Homo sapiens, UniProt P50549 1-477); conditions: protein: recombinant; tags: N-terminal GST; dsDNA, one strand shown
# Chain of ETV1 (P50549 whole entry): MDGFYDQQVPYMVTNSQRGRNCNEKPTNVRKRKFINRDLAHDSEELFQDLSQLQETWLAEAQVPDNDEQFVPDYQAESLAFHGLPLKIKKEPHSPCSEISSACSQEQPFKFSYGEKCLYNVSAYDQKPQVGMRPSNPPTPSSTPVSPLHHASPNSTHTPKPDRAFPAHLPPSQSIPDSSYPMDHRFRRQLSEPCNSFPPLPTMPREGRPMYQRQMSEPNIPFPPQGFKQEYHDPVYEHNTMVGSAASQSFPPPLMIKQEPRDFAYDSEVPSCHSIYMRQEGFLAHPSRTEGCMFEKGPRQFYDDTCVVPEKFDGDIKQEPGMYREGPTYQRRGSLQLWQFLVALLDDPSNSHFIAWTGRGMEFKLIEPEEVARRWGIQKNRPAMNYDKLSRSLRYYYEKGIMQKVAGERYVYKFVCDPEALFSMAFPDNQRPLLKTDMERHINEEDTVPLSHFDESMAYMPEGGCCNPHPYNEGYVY
# Method in brief: as §1
# [10] = molecular target: T6, ERF (Homo sapiens, UniProt P50548 1-548); conditions: protein: recombinant; tags: N-terminal GST; dsDNA, one strand shown
# T6 sequence: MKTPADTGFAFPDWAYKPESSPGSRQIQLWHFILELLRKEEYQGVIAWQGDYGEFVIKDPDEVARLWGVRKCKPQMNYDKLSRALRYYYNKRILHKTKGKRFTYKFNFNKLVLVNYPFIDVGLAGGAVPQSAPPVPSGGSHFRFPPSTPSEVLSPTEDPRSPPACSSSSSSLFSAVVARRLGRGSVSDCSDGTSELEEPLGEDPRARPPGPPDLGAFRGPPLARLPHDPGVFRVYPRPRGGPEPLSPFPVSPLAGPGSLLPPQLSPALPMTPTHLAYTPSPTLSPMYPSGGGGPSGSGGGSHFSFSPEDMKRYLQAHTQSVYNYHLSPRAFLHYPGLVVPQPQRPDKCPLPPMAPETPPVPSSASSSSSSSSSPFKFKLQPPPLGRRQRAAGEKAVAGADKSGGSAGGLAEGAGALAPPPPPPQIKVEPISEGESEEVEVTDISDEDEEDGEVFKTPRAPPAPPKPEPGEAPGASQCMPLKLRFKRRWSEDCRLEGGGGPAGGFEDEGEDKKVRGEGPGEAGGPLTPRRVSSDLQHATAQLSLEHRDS
# Method in brief: as §1
# [11] = molecular target: T7, ETV3L (Homo sapiens, UniProt Q6ZN32 1-361); conditions: protein: recombinant; tags: N-terminal GST; dsDNA, one strand shown
# T7 sequence: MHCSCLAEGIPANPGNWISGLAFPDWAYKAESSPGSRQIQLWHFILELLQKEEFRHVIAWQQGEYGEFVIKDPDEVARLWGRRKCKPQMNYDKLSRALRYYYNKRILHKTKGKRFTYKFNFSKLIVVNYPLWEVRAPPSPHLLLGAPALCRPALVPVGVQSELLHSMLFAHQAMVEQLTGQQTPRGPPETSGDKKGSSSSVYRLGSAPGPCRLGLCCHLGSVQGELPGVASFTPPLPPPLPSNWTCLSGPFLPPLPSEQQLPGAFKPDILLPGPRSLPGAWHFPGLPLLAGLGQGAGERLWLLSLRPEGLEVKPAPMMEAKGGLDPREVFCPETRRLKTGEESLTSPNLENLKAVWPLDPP
# Method in brief: as §1
# [12] = molecular target: T8, ETS2 (Homo sapiens, UniProt P15036 1-469); conditions: protein: recombinant; tags: N-terminal GST; dsDNA, one strand shown
# T8 sequence: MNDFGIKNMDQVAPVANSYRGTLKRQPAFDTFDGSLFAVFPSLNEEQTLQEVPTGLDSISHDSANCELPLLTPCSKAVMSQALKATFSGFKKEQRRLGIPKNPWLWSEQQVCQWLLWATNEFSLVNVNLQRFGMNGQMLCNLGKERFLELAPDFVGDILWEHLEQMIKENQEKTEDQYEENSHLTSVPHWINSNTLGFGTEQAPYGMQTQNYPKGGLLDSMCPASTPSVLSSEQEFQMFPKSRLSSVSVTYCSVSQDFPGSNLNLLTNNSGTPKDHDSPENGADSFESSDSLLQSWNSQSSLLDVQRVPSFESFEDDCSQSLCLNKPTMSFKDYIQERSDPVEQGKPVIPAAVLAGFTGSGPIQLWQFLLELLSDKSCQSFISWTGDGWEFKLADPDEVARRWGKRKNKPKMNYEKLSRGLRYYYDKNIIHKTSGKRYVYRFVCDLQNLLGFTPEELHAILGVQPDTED
# Method in brief: as §1
# [13] = molecular target: T9, SPDEF (Homo sapiens, UniProt O95238 1-335); conditions: protein: recombinant; tags: N-terminal GST; dsDNA, one strand shown
# T9 sequence: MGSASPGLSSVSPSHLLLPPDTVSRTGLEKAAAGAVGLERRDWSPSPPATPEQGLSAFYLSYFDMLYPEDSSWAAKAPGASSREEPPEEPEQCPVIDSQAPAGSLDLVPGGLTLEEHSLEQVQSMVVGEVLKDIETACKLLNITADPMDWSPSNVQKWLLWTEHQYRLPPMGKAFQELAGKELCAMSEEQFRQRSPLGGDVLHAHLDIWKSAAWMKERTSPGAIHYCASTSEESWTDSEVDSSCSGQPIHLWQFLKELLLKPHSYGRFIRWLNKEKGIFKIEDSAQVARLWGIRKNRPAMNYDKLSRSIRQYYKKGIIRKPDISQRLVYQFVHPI
# Method in brief: as §1
# [14] = molecular target: T10, ETV7 (Homo sapiens, UniProt Q9Y603 1-341); conditions: protein: recombinant; tags: N-terminal GST; dsDNA, one strand shown
# T10 sequence: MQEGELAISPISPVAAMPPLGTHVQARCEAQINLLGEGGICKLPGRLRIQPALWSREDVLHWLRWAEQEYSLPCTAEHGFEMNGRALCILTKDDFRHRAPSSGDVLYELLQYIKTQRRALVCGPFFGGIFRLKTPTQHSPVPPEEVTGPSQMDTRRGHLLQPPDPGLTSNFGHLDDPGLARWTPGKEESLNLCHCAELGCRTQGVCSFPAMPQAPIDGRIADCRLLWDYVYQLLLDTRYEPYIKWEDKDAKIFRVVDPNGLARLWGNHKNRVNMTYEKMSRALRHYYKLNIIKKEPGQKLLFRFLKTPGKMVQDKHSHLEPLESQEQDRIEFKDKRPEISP
# Method in brief: as §1
# [15] = molecular target: T11, ELF5 (Homo sapiens, UniProt Q9UKW6-2 1-255); conditions: protein: recombinant; tags: N-terminal GST; dsDNA, one strand shown
# T11 sequence: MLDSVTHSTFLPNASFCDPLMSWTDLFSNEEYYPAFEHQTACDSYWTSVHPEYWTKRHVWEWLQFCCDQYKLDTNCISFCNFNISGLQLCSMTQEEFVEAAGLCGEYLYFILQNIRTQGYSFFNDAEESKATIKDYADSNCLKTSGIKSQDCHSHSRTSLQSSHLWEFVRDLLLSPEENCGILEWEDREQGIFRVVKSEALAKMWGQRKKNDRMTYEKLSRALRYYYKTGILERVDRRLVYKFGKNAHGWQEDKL
# Method in brief: as §1
# [16] = molecular target: T12, ETV3 (Homo sapiens, UniProt P41162-2 1-143); conditions: protein: recombinant; tags: N-terminal GST; dsDNA, one strand shown
# T12 sequence: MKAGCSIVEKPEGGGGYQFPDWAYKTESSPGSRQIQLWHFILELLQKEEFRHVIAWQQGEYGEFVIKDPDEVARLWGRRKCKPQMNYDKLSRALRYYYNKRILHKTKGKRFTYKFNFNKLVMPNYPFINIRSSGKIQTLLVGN
# Method in brief: as §1
# [17] = molecular target: ETV6 (Homo sapiens, UniProt P41212 1-452); conditions: protein: recombinant; tags: N-terminal GST; dsDNA, one strand shown
# Chain of ETV6 (P41212 whole entry): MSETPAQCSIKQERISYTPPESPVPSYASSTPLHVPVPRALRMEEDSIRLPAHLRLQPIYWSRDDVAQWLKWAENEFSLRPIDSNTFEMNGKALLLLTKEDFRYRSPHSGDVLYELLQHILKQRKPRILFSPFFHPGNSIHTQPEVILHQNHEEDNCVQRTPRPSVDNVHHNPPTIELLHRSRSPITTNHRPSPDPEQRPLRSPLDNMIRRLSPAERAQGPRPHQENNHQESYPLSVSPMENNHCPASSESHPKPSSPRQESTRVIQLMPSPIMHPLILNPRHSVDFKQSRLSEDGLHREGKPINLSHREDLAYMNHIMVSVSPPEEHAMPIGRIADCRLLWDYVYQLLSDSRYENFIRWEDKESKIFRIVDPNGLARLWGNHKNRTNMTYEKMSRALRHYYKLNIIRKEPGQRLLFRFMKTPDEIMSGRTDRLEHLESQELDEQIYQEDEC
# Method in brief: as §1
sequence,measurement,setting,value
GACCTC,binding signal,[1],"1.41 fold enrichment (6-mer frequency, TF over GST control)"
same,binding signal,[2],"1.42 fold enrichment (6-mer frequency, TF over GST control)"
same,binding signal,[3],"1.17 fold enrichment (6-mer frequency, TF over GST control)"
same,binding signal,[4],"1.18 fold enrichment (6-mer frequency, TF over GST control)"
same,binding signal,[5],"1.4 fold enrichment (6-mer frequency, TF over GST control)"
same,binding signal,[6],"1.38 fold enrichment (6-mer frequency, TF over GST control)"
same,binding signal,[7],"1.51 fold enrichment (6-mer frequency, TF over GST control)"
same,binding signal,[8],"1.45 fold enrichment (6-mer frequency, TF over GST control)"
same,binding signal,[9],"1.38 fold enrichment (6-mer frequency, TF over GST control)"
same,binding signal,[10],"1.52 fold enrichment (6-mer frequency, TF over GST control)"
same,binding signal,[11],"1.51 fold enrichment (6-mer frequency, TF over GST control)"
same,binding signal,[12],"1.38 fold enrichment (6-mer frequency, TF over GST control)"
same,binding signal,[13],"1.29 fold enrichment (6-mer frequency, TF over GST control)"
same,binding signal,[14],"1.33 fold enrichment (6-mer frequency, TF over GST control)"
same,binding signal,[15],"1.32 fold enrichment (6-mer frequency, TF over GST control)"
same,binding signal,[16],"1.28 fold enrichment (6-mer frequency, TF over GST control)"
same,binding signal,[17],"1.42 fold enrichment (6-mer frequency, TF over GST control)"
